# Assay results reported in PubChem BioAssay (NCATS).
# Results filed as inconclusive are left out. Activity calls are given as the source filed them. The call rests on the fitted dose curve; in most records, active means well fitted cell-killing curve with a large enough effect; inconclusive means small, poorly fitted or top-dose-only effect; inactive means flat fitted curve, though single readings scatter.
# Test: Identifying Small Molecule Inhibitors of Pancreatic Cancer Stem Cells (SN12C, Adherent) (AID 1259358);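 further: cell survival measured after 48 h of compound exposure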
# Details: viability/growth inhibition; series mostly up to 46.1 µM; viability (percent of control): at the top concentration
# From the text: Progenitor-like cancer cells, often referred to as cancer stem cells (CSC), are believed to be the drivers of therapeutic resistance and rapid recurrence. CSCs are postulated to reside in specific niches characterized by low oxygen tension, limited nutrient supply, and high redox load. Selectively targeting CSC, alone or in combination with cytotoxic agents, as a means to produce durable remissions is an appealing concept. Modeling these cells in in vitro setting is an important step in finding new therapies and/or targets. Multiple reports highlight that forcing cells in culture into 3-dimensionaly architectures (spheroids) re-establishes key progenitor-like transcriptional signatures. Pancreatic cancer is among the diseases with the most dismal outlook which is driven, largely, by recurance following front-line therapies. […] In hopes of deriving new insight into the targeting of these pancreatic CSCs we examined three established pancreatic cancer cell lines in cytotoxicity assays versus a collection of approved and investigational drugs. Importantly, we screened these lines as traditional monolayer (2D) and spheroid (3D) formats to gain an appreciation of agents with differential activity.
# Multicellular tumor spheroids from Panc1, MiaPaCa-2, and the primary low-passage tissue culture line SB.06 were seeded in stem cell media (SCM) in nonadherent 6-well plates coated with hydrogel (Corning Life Sciences, Chelmsford, Mass) and pancreatic spheres generated for 14 days before screening. Cells were seeded into 1536-well solid-bottom white tissue culture treated Greiner Bio One Plates (789173-F) using a MultiDrop Combi (Thermofisher Scientific) dispenser and a small sterile cassette. One column was media alone to be used as a :"no cells" control. The plates were then covered with sterilized stainless steel gasketed lids from Kalypsys. After allowing cells to attach for 4 hours, 23 nL of test compound or control (negative control DMSO and positive control 9.2 uM Bortezomib-final) were added from a 1536-well polypropylene compound source plate to each well using a 1536 head pin tool from Kalypsys. Cells were then incubated for 48 hours at 37C, 95% relative humidity and 5% CO2. After 48 hours, plates were removed from the incubator and 3 uL of CellTiter-Glo (Promega) was added using an Aurora Flying Reagent Dispenser Bioraptor. Plates were incubated at room temperature for 10 minutes prior to reading the luminescence on the Viewlux (PerkinElmer). The relative luciferase units are used to calculate the percent activity using the activity of DMSO in the cells and no cells columns for normalization of no inhibition and full inhibition respectively.
# Potency means the concentration at half of the fitted maximal effect.
SMILES,viability (percent of control),Potency
CC(C)(C)C(=O)Oc1ccc2c(c1)nc(NC(=O)c1cccc([N+](=O)[O-])c1)n2CCCO,89.9% (inactive),
N#Cc1ccc(NC(=O)Nc2ccccc2Br)c2n[nH]nc12,100% (inactive),
CO[C@H]1C=CC=C(C)C(=O)NC2=CC(=O)C(NCCN(C)C)=C(C[C@@H](C)C[C@H](OC)[C@@H](O)[C@@H](C)C=C(C)[C@@H]1OC(N)=O)C2=O,,0.0935 µM (active)
CCOC(CN1C(=O)[C@](CC(=O)Nc2ccc(C)cc2)(NC(=O)Nc2ccc(C)cc2)c2ccccc21)OCC,,23.5 µM (active)
COc1ccc(C2CC(c3ccccc3)=NN2c2ccc(S(N)(=O)=O)cc2)cc1 (stereo unspecified),114% (inactive),
CC(C)(C(=O)NCC(F)(F)C(F)(F)F)C(=O)N[C@@H]1C(=O)Nc2ccccc2-c2ccccc21,108% (inactive),
COc1ncc(-c2ccc3nccc(-c4ccnnc4)c3c2)cc1NS(=O)(=O)c1ccc(F)cc1F,86.8% (inactive),
CC(C)(C)COc1ccc(-n2cc(C(=O)O)cn2)cc1C#N,96.4% (inactive),
O=C(O)c1ccc(-c2cc3cccnc3c(-c3ccc4nonc4c3)n2)cc1,102% (inactive),
O=C(O)CCC1CCC(c2cc(F)ccc2F)(S(=O)(=O)c2ccc(Cl)cc2)CC1 (stereo unspecified),110% (inactive),
CC(C)(C)c1cc(C(=O)O)c(NC(=O)Nc2ccc3[nH]ncc3c2)s1,108% (inactive),
COc1cc(N2CCC(N3CCN(C)CC3)CC2)ccc1Nc1ncc(Cl)c(Nc2ccccc2S(=O)(=O)C(C)C)n1,,18.7 µM (active)
c1ccc2c(-c3cnn4cc(-c5ccc(N6CCNCC6)cc5)cnc34)ccnc2c1,,26.4 µM (active)
O=C(N[C@@H](c1ccccc1)[C@@H]1CCCCN1)c1cccc(C(F)(F)F)c1Cl,111% (inactive),
COc1cccc2c1CCCC2CCCN1CCN(C2CCCCC2)CC1 (stereo unspecified),,16.6 µM (active)
CN(C)C1CCN(C(=O)c2ccc(NC(=O)Nc3nc(N4CCOCC4)nc(N4CCOCC4)n3)cc2)CC1,,0.0074 µM (active)
CC1=C(/C=C/C(C)=C/C=C/C(C)=C/C(=O)Nc2ccc(O)cc2)C(C)(C)CCC1,78.7% (inactive),
CS(=O)c1ccc(-c2nc(-c3ccc(F)cc3)c(-c3ccncc3)[nH]2)cc1 (stereo unspecified),95.4% (inactive),
Clc1ccc(-c2nc3sccn3c2C=NOCc2ccc(Cl)c(Cl)c2)cc1,105% (inactive),
COc1cc2ncnc(-n3nc(-c4ccccn4)nc3N)c2cc1OC,,5.9 µM (active)
CC(=O)N(C)C1(c2ccccc2)CCN(CCC[C@]2(c3ccc(Cl)c(Cl)c3)CCCN(C(=O)c3ccccc3)C2)CC1,,20.9 µM (active)
CN1CCN(CCOc2cc(OC3CCOCC3)c3c(Nc4c(Cl)ccc5c4OCO5)ncnc3c2)CC1,,1.87 µM (active)
O=C1C(Cl)=C(NCCN2CCOCC2)C(=O)c2ncccc21,,6.62 µM (active)
CO[C@@H](C(=O)N1Cc2[nH]nc(NC(=O)c3ccc(N4CCN(C)CC4)cc3)c2C1)c1ccccc1,,0.743 µM (active)
OC[C@H]1O[C@@H](n2cnc3c2NC=NC[C@@H]3O)C[C@H]1O,95.6% (inactive),
CO[C@H]1C[C@@H]2CC[C@@H](C)[C@@](O)(O2)C(=O)C(=O)N2CCCC[C@@H]2C(=O)O[C@H]([C@H](C)C[C@@H]2CC[C@H](OCCO)[C@H](OC)C2)CC(=O)[C@H](C)C=C(C)[C@@H](O)[C@@H](OC)C(=O)[C@H](C)C[C@H](C)C=CC=CC=C1C,,18.7 µM (active)
